Results taken from PubChem BioAssay AID623978 (Broad Institute, 2012).
Results with a measured potency or affinity are listed apart. Inconclusive results are not listed.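 The calls were made as follows: active = every replicate run active, each with half-maximal inhibition reached at or below twice the top valid dose; inconclusive = runs disagree, or fits are weak or poor; inactive = every run inactive, including upward signal shifts.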

Biological target: Glycogen synthase kinase-3 alpha (Homo sapiens) (UniProt P49840)
Assay: GSK3A enzyme blockers, homolog specificity check – biochemical, microfluidics, dry powder samples, set 2, selectivity assay for GSK3beta inhibitor project, dose response (AID 623978)
Conditions: GSK3a microfluidic mobility shift, percent conversion; series mostly up to 35 µM; activity change, negative = inhibition: at the top concentration

Chain of Glycogen synthase kinase-3 alpha (Homo sapiens) (P49840 whole entry, looked up): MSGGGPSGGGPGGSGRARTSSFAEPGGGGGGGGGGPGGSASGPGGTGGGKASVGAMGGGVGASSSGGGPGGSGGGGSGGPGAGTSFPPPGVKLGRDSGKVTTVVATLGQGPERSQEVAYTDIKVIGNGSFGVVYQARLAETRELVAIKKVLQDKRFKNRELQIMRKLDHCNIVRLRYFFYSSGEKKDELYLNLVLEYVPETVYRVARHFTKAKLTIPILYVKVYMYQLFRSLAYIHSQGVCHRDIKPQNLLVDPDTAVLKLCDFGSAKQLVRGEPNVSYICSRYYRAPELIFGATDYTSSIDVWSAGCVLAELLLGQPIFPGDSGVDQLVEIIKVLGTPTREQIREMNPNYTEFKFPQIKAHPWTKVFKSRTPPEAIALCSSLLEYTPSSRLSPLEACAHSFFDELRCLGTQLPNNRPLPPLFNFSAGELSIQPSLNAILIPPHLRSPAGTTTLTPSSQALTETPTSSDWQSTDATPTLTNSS

Activity change, negative = inhibition, inactive:
O=C(Cc1cccc2ccccc12)Nc1cn(C2CCC2)cn1 -21.6%, Cc1ccc(S(=O)(=O)N2CCN(CC(=O)N/N=C/c3ccccn3)CC2)cc1 -22%, COc1cc(C(=O)N2CCN(c3ccccn3)CC2)cc(OC)c1OC -2.72%
